# Results filed as inconclusive are left out. Entries that show only a call come without a potency. Calls of active or inactive are those of the source. Calls come from the whole dose curve; as a rule, active = well fitted curve in the direction sought with a large enough effect; inconclusive = small, poorly fitted or top-dose-only effect, or another doubt; inactive = no such curve, though single readings can be large; an effect the other way counts as inactive or inconclusive.
# Assays:
# [1] = target: Glutathione peroxidase 1 (Homo sapiens) (UniProt P07203); test: Primary qHTS Assay for Inhibitors of Recombinant Selenoprotein Glutathione Peroxidase 1 (GPX1) (AID 1845191); settings: outcome: dose series up to 48.8 µM; note: nearly all actives have a fitted effect of over 65% in size
# How it was run: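 GR-coupled readout: NADPH consumption tracked by fluorescence, ex 340/em 450 nm, at t=0 and after 15 min at RT. Final mix 10 nM GPX1, 1 mM GSH, 0.5 mM CHP, 0.5 mM NADPH, 100 nM GR, 0.01% BSA, following 30 min enzyme–compound preincubation.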
# [2] = Primary qHTS for inhibitors of nuclear receptor binding SET domain protein 2 (NSD2) in an isogenic RCH-ACV NSD2 p.E1099K mutant (9B) (AID 1645876); note: nearly all actives have a fitted effect of over 70% in size
# [3] = target: Nuclear receptor subfamily 1 group I member 3 (Homo sapiens) (UniProt Q14994); test: Primary qHTS for antagonist of constitutive androstane receptor (CAR) against the NCATS DSHEA and TCM libraries (AID 1794836);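 note: HepG2 cells stably expressing hCAR with CYP2B6 luciferase reporter stimulated by CITCO; series mostly up to about 40 µM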
# How it was run: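 HepG2-CYP2B6-hCAR cells, attached 5 h, given compounds plus CITCO agonist […], incubated 24 h at 37 C. Luciferase luminescence read, multiplexed with CellTiter-Fluor viability (Ex/Em 405/540 nm).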
# [4] = target: Rap guanine nucleotide exchange factor 3 (Homo sapiens) (UniProt O95398); test: Confirmatory qHTS for antagonist of cAMP-regulated guanine nucleotide exchange factor 3 (EPAC1) (AID 1645880); note: nearly all actives have a fitted effect of over 55% in size
# How it was run: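 Released BODIPY-GDP fluoresces less than Rap1-bound BODIPY-GDP; the signal is followed at 480/540 nm at 5-min intervals over 30 min, after 5 min at room temperature. Reactions contain 100 nM EPAC1, 250 nM RAP1B-BODIPY-GDP and 50 uM GDP; results are normalized to ATA and DMSO.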
# [5] = target: Rap guanine nucleotide exchange factor 3 (Homo sapiens) (UniProt O95398); test: Confirmatory qHTS for agonist of cAMP-regulated guanine nucleotide exchange factor 3 (EPAC1) (AID 1645881);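 note: EPAC1 catalysed release of BODIPY-GDP from Rap1B seen as fluorescence loss; nearly all actives have a fitted effect of over 75% in size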
# [6] = target: Rap guanine nucleotide exchange factor 4 (Homo sapiens) (UniProt Q8WZA2); test: Confirmatory qHTS for agonist of cAMP-regulated guanine nucleotide exchange factor 4 (EPAC2) (AID 1645884);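 note: nucleotide exchange releases bodipy-GDP from Rap1 and this lowers its fluorescence; nearly all actives have a fitted effect of over 65% in size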
# [7] = Primary qHTS for inhibitors of nuclear receptor binding SET domain protein 2 (NSD2) in an RCH-ACV wild type WT cells (2C) (AID 1645877); note: nearly all actives have a fitted effect of over 70% in size
# [8] = Viability counterscreen for antagonist of constitutive androstane receptor (CAR) against the NCATS DSHEA and TCM libraries (AID 1794837);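 note: compound exposure lasted 24 h before viability reading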
# How it was run: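 Cell viability, CellTiter-Fluor, Ex/Em 405/540 nm, 1 h at 37C. HepG2-CYP2B6-hCAR, 2,500 cells/well; cpds + CITCO 48 uM final (antagonist mode), 24 h, 37C/5% CO2.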
# [9] = Viability counterscreen for agonist of constitutive androstane receptor (CAR) against the NCATS DSHEA and TCM libraries (AID 1794838)
# How it was run: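 Viability by CellTiter-Fluor fluorescence, 405/540 nm, after 1 h at 37C. HepG2-CYP2B6-hCAR cells were exposed 24 h to test substances in presence of 0.75 uM PK11195 (final).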
# [10] = target: Nuclear receptor subfamily 1 group I member 3 (Homo sapiens) (UniProt Q14994); test: Primary qHTS for agonist of constitutive androstane receptor (CAR) against the NCATS DSHEA and TCM libraries (AID 1794839);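 note: HepG2 cells expressing human CAR with a CYP2B6 reporter plus PK11195 antagonist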
# How it was run: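 Luminescence from ONE-Glo luciferase was the agonist read-out in HepG2-CYP2B6-hCAR cells exposed 24 h to test substances. Wells also held the CAR antagonist PK11195 at 0.75 µM final. Viability was by CellTiter-Fluor fluorescence.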
# [11] = HepG2 viability counterscreen (readout 2: ATP content) against the NCATS DSHEA and TCM libraries (AID 1794840)
# How it was run: (§1)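 1,000 HepG2 cells/well, 4 h attach; compounds ~24 h, 37C/5% CO2. Readout 1: GF-AFC 25 uM final, 30 min, fluorescence 380/510 nm. Readout 2: CellTiter-Glo, 30 min RT, luminescence.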
# [12] = HepG2 viability counterscreen (readout 1: protease activity) against the NCATS DSHEA and TCM libraries (AID 1794841);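 note: cells exposed to compounds for about 24 h before the protease read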
# How it was run: as §1
# Chain of Glutathione peroxidase 1 (Homo sapiens) (P07203 whole entry, looked up): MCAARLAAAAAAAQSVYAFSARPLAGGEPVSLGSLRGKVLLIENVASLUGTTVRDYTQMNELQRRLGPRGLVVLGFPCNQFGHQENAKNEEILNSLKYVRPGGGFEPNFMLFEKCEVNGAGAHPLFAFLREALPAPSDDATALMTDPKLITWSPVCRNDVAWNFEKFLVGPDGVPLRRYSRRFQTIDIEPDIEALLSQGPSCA
# Chain of Nuclear receptor subfamily 1 group I member 3 (Homo sapiens) (Q14994 whole entry, looked up): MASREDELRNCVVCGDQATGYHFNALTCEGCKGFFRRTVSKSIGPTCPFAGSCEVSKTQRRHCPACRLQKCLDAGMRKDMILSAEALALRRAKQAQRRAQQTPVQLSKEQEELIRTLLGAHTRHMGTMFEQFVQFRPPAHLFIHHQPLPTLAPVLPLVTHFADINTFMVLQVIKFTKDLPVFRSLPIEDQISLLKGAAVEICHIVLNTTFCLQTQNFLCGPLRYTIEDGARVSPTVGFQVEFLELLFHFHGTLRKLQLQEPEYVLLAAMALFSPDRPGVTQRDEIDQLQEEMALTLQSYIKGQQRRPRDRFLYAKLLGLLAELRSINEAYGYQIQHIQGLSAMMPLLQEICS
# Chain of Rap guanine nucleotide exchange factor 3 (Homo sapiens) (O95398 whole entry, looked up): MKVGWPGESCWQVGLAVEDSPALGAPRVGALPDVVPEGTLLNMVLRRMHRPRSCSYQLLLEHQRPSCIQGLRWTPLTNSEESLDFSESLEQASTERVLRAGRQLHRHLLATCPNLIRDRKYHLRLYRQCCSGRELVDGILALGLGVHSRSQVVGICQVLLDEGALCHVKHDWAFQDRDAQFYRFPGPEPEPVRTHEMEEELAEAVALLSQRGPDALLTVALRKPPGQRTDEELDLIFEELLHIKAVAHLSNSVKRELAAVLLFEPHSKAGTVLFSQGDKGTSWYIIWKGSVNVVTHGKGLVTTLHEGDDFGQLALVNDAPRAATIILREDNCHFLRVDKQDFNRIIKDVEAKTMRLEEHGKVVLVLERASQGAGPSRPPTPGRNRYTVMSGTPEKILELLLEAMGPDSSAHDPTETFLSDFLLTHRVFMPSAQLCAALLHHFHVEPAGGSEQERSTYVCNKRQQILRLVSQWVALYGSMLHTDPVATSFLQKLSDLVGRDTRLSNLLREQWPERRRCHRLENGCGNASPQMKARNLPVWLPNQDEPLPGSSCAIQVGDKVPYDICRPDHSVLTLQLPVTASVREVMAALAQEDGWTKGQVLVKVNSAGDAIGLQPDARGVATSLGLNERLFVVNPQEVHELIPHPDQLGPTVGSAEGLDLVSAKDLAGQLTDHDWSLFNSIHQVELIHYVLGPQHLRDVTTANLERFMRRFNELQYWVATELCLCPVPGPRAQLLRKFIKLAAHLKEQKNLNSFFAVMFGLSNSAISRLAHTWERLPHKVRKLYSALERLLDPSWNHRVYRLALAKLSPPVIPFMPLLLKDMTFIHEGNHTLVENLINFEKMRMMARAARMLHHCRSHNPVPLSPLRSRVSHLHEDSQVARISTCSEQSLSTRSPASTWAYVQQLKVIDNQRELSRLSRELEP
# Chain of Rap guanine nucleotide exchange factor 4 (Homo sapiens) (Q8WZA2 whole entry, looked up, the tested form may be a part): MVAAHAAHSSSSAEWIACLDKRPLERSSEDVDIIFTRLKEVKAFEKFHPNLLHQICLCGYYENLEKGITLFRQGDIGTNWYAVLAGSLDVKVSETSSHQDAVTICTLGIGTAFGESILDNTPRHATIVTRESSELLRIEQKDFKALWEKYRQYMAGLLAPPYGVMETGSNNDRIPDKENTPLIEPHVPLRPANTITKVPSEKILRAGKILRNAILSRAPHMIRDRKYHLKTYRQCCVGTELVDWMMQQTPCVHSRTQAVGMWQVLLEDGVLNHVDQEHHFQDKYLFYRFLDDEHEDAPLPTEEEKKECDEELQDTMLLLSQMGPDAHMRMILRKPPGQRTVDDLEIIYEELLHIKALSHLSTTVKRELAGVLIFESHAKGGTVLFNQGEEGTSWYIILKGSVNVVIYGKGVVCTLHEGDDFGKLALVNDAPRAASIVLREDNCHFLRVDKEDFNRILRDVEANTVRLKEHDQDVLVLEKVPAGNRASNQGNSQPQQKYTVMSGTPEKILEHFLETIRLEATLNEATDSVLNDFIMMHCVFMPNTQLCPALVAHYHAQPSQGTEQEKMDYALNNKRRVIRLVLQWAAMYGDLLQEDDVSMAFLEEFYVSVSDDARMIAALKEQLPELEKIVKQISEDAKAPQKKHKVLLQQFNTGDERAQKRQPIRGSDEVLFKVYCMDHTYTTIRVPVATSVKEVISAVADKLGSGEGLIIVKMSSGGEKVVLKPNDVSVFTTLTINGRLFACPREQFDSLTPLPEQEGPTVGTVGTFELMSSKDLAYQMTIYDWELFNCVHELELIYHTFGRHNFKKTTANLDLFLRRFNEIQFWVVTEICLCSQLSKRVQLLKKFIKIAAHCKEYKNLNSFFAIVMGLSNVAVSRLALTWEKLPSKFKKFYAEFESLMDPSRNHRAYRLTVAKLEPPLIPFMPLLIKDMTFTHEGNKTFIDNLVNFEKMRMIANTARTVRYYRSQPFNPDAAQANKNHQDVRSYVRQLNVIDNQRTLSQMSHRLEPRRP
compound,measurement,setting,value
CC1COC2(c3ccccc3Cl)c3cc(Cl)ccc3NC(=O)CN12 (stereo not drawn),outcome,[1],inactive
COc1ccc(CN2CCNCC2)c(OC)c1OC,Potency,[2],inactive
same,outcome,[1],inactive
CN1C2CCC(C)(C)C1CC(OC(=O)C(O)(c1cccs1)c1cccs1)C2 (stereo not drawn),outcome,[1],inactive
CCOC(=O)C1(c2ccccc2)CCN(CCc2ccc(N)cc2)CC1,Potency,[2],inactive
same,outcome,[1],inactive
CC(Cc1ccccc1)NCc1ccccc1Cl (stereo not drawn),outcome,[1],inactive
C/C=C/c1ccc(OC)cc1,outcome,[3],inactive
O=C(CCCN1CCC(n2c(=O)[nH]c3ccccc32)CC1)c1ccc(F)cc1,outcome,[1],inactive
CCN(CC)Cc1nccn1-c1ccc([N+](=O)[O-])cc1C(=O)c1ccccc1Cl,outcome,[1],inactive
Clc1ccc(CO/N=C(\Cn2ccnc2)c2ccc(Cl)cc2Cl)c(Cl)c1,outcome,[4],inactive
same,outcome,[5],inactive
same,outcome,[6],inactive
same,outcome,[1],inactive
c1ccc2c(c1)Sc1ccccc1N2CC1CN2CCC1CC2 (stereo not drawn),outcome,[1],inactive
C[C@]12CC[C@H](O)CC1=CC[C@@H]1[C@@H]2CC[C@]2(C)C(=O)CC[C@@H]12,Potency,[7],inactive
same,outcome,[3],inactive
same,outcome,[8],inactive
same,outcome,[9],inactive
same,outcome,[10],inactive
same,outcome,[11],inactive
same,outcome,[12],inactive
same,outcome,[1],inactive

# From PubChem BioAssay (NCATS)
